Compounds with a hit are over-represented: about 8.1% of the library has one in this group of screens.
MCF10A rerep = DNA re-replication induction in MCF 10a cells; MCF 10A DNA re-replication, Hoechst nuclear intensity, 48 h; Potency, µM (series often up to 46.1 µM), inactives show at the top dose activity, positive = re-replication, actives largely listed as activators; 350,000 tested, 2.9% active; also: % of control where 0% means no effect; nearly all actives have a fitted effect of over 50% in size
ELG1 repair inh = ELG1-dependent DNA repair inhibition. HEK293T ELG1-luciferase reporter, luminescence, 16 h; DNA damage induced by 5-fluorouridine. Potency, µM (doses to about 46.1 µM), for inactives: top-dose activity change, negative = inhibition, usual class: inhibitors. 330,000 tested, 2.3% active; also: % is scaled to controls: 0 for no effect and ±100 for the full control effect; nearly all actives have a fitted effect of over 55% in size
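Overnight (16 hr) co-exposure of 2,000 cells/well to 5-fluorouridine and compound at 37 °C preceded detection. Luciferase was quantified via ONE-Glo luminescence; loss of signal denotes inhibition.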
KB-V1 MDR tox = KB-V1 MDR subline cytotoxicity. KB-V1 MDR cells viability, CellTiter-Glo, 72 h. Potency, µM (highest dose often 46.1 µM), most hits filed as cytotoxic. 400,000 tested, 3.4% active. AID 1347076; also: % is scaled to controls: 0 for no effect and ±100 for the full control effect; nearly all actives have a fitted effect of over 60% in size
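Cells of the MDR subline KB-V1 are plated, dosed with compound at multiple concentrations, and incubated 72 h at 37 degrees C; CellTiter-Glo is then added and luminescence read after 10 min.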
KB-3-1 cytotox = kills parental KB-3-1 adenocarcinoma cells | AID 1347075 | Potency, µM (highest dose often 46.1 µM), usual class: cytotoxic | KB-3-1 viability, CellTiter-Glo ATP luminescence, 72 h | 400,000 tested, 1.4% active; also: % is scaled to controls: 0 for no effect and ±100 for the full control effect; nearly all actives have a fitted effect of over 60% in size
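Viability of parental KB-3-1 cells, measured by CellTiter-Glo luminescence, followed a 72 h incubation at 37 °C with pinned compounds in phenol-red-free DMEM containing 10% FBS.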
SW480 rereplic = DNA re-replication induction in SW480 cells | SW480 DNA re-replication, Hoechst DNA content imaging, 48 h | Potency, µM (highest dose often 46.1 µM), inactives show at the highest dose re-replication activation, actives largely listed as activators | 340,000 tested, 1.8% active; also: % of control where 0% means no effect; nearly all actives have a fitted effect of over 55% in size
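Quantitative HTS format with DMSO vehicle controls; 48 hr drug incubation at 37 C, then 40 min Hoechst staining and scanning imager measurement at 405 nm excitation.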
Starred values were filed as active, the others as inactive; i = inactive; ? = inconclusive; . = not tested or not shown; [ ] = remark or other dose. Calls follow the shape of the dose curve; as a rule, active = well fitted curve in the direction sought with a large enough effect; inconclusive = small, poorly fitted or top-dose-only effect, or another doubt; inactive = no such curve, though single readings can be large; an effect the other way counts as inactive or inconclusive. Potency is read from the fitted curve at half-maximal effect.

SMILES	MCF10A rerep	ELG1 repair inh	KB-V1 MDR tox	KB-3-1 cytotox	SW480 rereplic
CCOC(=O)c1c(C)n(C)c2ccc(OCC(O)Cn3nc(C)cc3C)cc12 (stereo unspecified)	4%	21µM*	i	i	-2%
O=C(NCc1ccc(F)cc1)c1cccc(S(=O)(=O)N2CCOCC2)c1	4%	8%	i	i	6%
CCOc1ccc(CCNC(=O)Cn2cccc2C(=O)c2ccccc2C)cc1OCC	-1%	-12%	4.6µM*	i	-5%
COCCN(C(=O)COC(=O)CCc1nc2ccccc2s1)c1c(N)n(Cc2ccccc2)c(=O)[nH]c1=O	-2%	-20%	i	i	0%
CCn1cc(C(=O)NCc2cccnc2)c(=O)c2cc(F)c(N3CCN(C(=O)c4ccco4)CC3)cc21	3%	21µM*	i	?	-2%
Cc1ccc(Cl)cc1N1CCN(C(=O)CSc2nnc3n2C(C)(C)Cc2ccccc2-3)CC1	13µM*	12µM*	12µM*	?	5%
CCOC(=O)c1c(-c2cccs2)csc1NC(C)=O	13%	-5%	i	i	-9%
CCc1nnc(NC(=O)c2oc3ccc(Br)cc3c2C)s1	21µM*	?	i	i	-4%
COc1ccccc1OC(C)C(=O)N1CCC(c2nc3ccccc3s2)CC1 (stereo unspecified)	.	.	?	15µM*	.
O=C(N/N=C/c1cccc([N+](=O)[O-])c1)c1c[nH]c2ccccc12	0%	4%	i	i	-7%
O=S(=O)(Nc1nc2ccccc2[nH]1)c1ccccc1	-1%	?	21µM*	i	-1%
COc1ccc(S(=O)(=O)N2CCCC2CNC(=O)C(=O)NC2CCCC2)cc1 (stereo unspecified)	.	.	i	i	.
Cc1ccccc1C(=O)Nc1cc(-c2ccc(Cl)cc2)nn1-c1ccccc1	.	.	i	i	.
COCCN(CC(=O)Nc1cccc(C)c1C)C(=O)C1(c2ccccc2)CC1	-1%	0%	18µM*	i	0%
C=CCNc1nc(Cl)nc(Nc2ccccc2)n1	-1%	?	i	i	-4%
COCc1cc(S(=O)c2ccc(Cl)cc2)nc(C)n1 (stereo unspecified)	15µM*	-17%	i	i	?
CC(=O)c1c(N2CCOCC2)nc2ccc(Cl)cc2c1-c1ccccc1	15µM*	?	i	i	-11%
Cc1ccc(Cn2nnnc2CN2CCC(NC(=O)c3ccc(Br)cc3)CC2)cc1	3%	21µM*	18µM*	i	-3%
Cc1cccc(-c2nnc3n2N=C(c2ccccc2)CS3)c1	13%	2%	8.2µM*	?	4%
COc1ccc(S(=O)(=O)N(C)C2(C)CCS(=O)(=O)C2)cc1OC (stereo unspecified)	0%	4%	i	i	-264%
Cc1cc(Nc2ccc(O)cc2)n2c(nc3ccccc32)c1C#N	-24%	-7%	i	i	-20%[1.84 µM]
CC(C)N(Cc1nc(-c2ccccc2)no1)C(=O)CCCN1C(=O)c2ccccc2C1=O	-6%	-4%	i	i	-1%
Cc1ccc(C)c(S(=O)(=O)ON2C(=O)c3ccccc3C2=O)c1	5.8µM*	16%	i	?	?
Cc1cccc(N2CCN(C(=S)Nc3ccc4nc5n(c(=O)c4c3)CCCCC5)CC2)c1C	23µM*	17%	?	?	?
O=C(Nc1ccccc1)c1ccc(F)c(S(=O)(=O)N2CCOCC2)c1	2%	15µM*	i	i	7%
Cc1cc(-c2nnc3n2N=C(c2ccc(-c4ccccc4)cc2)CS3)n[nH]1	?	?	i	?	3%
O=C(NCCCNC1CCCCC1)c1ccc(/C=N/O)nc1	9%	?	i	i	-3%
COc1ccc(O)c(CNn2c(-c3ccc(Br)cc3)nc3ccccc3c2=O)c1	-14%	?	?	i	-3%
Cc1cc(O)c2c(c1)CC1C3CCC4CC(=O)CCC4(C)C3CC(=O)C21C (stereo unspecified)	16µM*	.	?	?	?
CC(C)(C)c1ccc(-n2nc(C(N)=O)c(O)cc2=O)cc1	23%	0%	i	i	?

Screens deposited in PubChem BioAssay by National Center for Advancing Translational Sciences (NCATS).
